According to PubChem BioAssay AID602391 (National Center for Advancing Translational Sciences (NCATS), 2012):
This is one part of the list. Inconclusive results are not listed. Active and inactive are the calls of the source. Calls follow the shape of the dose curve; as a rule, active = well fitted inhibition curve with a large enough effect; inconclusive = small, poorly fitted or top-dose-only effect; inactive = flat fitted curve, though single readings scatter.

Assay: qHTS Assay for Inhibitors of Bacillus subtilis Sfp phosphopantetheinyl transferase (PPTase): SAR in hGST A1-1
Conditions: hGST A1-1 enzyme activity counter-screen; series mostly up to 114 µM
Description: The covalent attachment of a phosphopantetheinyl (4'-PP) arm to a variety of synthases and other proteins is a key posttranslational protein modification. The 4'-PP is installed on the proteins post-translationally from coenzyme A (CoA) on a conserved serine residue by action of phosphopantetheinyl transferase (PPTase) enzymes. Phosphopantetheinylation is essential for synthase activity, and removal of the PPTase gene precludes natural product synthesis in microorganisms, or in the case of fatty acid biosynthesis, renders the organism unviable. PPTase enzymes belong to a distinct structural superfamily. Within bacteria, these enzymes are grouped into two classes based upon primary structure, the AcpS-Type and Sfp-Type PPTases. […]
In search of small molecule Sfp-PPTase inhibitors, a fluorescence quenching assay was developed for detection of Bacillus subtilis Sfp-PPTase enzymatic activity in a miniaturized high-throughput format. […]
This assay sought to assess the promiscuity of test articles with an unrelated target enzyme. The appropriate target for this work was determined to be human glutathione-S-transferase, an enzyme responsible for detoxifying modifying electrophilic xenobiotics to enhance their excretion. […]

SMILES	outcome
Cc1cc(C)nc(NC(=S)N2CCN(c3ccc(Cl)cc3C(F)(F)F)CC2)c1	inactive
COc1ccnc(NC(=S)N2CCN(c3ncc(C(F)(F)F)cc3Cl)CC2)c1	inactive
